A selection: hits, their analogues and other compounds. The true share with any hit is near 15%.
Sm TGR inh = inhibitors of Schistosoma mansoni thioredoxin glutathione reductase; hit rate 3% among 360,000; Q962Y6; purified TGR, DTNB reduction, TNB absorbance 405 nm; Potency, µM (highest dose often 114 µM), for the others: at the top dose activity change, negative = inhibition, hits mostly inhibitors; also: potency is read from the fitted curve at half-maximal effect; % is scaled to controls: 0 for no effect and ±100 for the full control effect; nearly all actives have a fitted effect of over 60% in size
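Kinetic colorimetric format: TGR-catalysed, NADPH-driven DTNB reduction monitored via TNB absorbance. Enzyme dispensed at 20 nM; compound exposure 15 min at room temperature before reaction start.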
HCV inh = inhibitors of hepatitis C virus infection | Huh7.5.1 HCVcc-Cre infection, luciferase reporter, 44 h | Potency, µM (top dose mostly 41.8 µM), for the others: at the top dose activity change, negative = inhibition, hits mostly inhibitors | hit rate 3.4% among 340,000 | AID 651820; also: potency is read from the fitted curve at half-maximal effect; % is scaled to controls: 0 for no effect and ±100 for the full control effect
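A cell-based infection assay in which seeded cells (1,000 per well) receive test compound after 4 h, are inoculated with HCVcc-Cre at approximately 0.5 moi, and are incubated 44 h before luminescence detection.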
HCMV antiviral = blocks human cytomegalovirus replication; hit rate 4.5% among 410,000; activity change, negative = inhibition, % at 57.5 µM; HFF cells, HCMV-luciferase reporter, 72 h; active compounds read low; in the data active = activity change below about -60%; inconclusive = no clear call, values can overlap the other calls; inactive = above about -39%; also: % is scaled to controls: 0 for no effect and ±100 for the full control effect
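Human foreskin fibroblasts infected with luciferase-reporter HCMV at MOI 1 PFU/cell, compounds at two doses. Luciferase measured 72 h post infection; normalized to buffer-only basal and Salinomycin (10uM) controls.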
Pf growth 96h = P. falciparum growth inhibition at 96 hours | AID 504834 | Potency, µM (top dose mostly 28.7 µM), without a hit: at the highest dose activity change, negative = inhibition, hits mostly inhibitors | hit rate 6.9% among 320,000 | P. falciparum luciferase reporter growth, 96 h; also: potency is read from the fitted curve at half-maximal effect; % is scaled to controls: 0 for no effect and ±100 for the full control effect
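Delayed-death screen, second-generation endpoint: infected erythrocytes, 2% hematocrit, 0.05% parasitemia final; 96 hours at 37 C, 5% CO2; luciferase detection reagent; luminescence decrease equals reduced growth.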
SARS PLpro yeast = SARS-CoV PLP inhibition in yeast | S. cerevisiae expressing SARS-CoV PLpro, growth rescue | Potency, µM (highest dose often 32.9 µM), without a hit: top-dose activity, positive = growth rescue, most hits filed as activators | hit rate 0.19% among 330,000 | AID 485353; calls by dose curve; also: potency is read from the fitted curve at half-maximal effect; 0% is about no effect; nearly all actives have a fitted effect of over 55% in size
Pf growth 48h = inhibits P. falciparum growth in the first generation, 48 h | P. falciparum luciferase growth in erythrocytes, 48 h | Potency, µM (highest dose often 28.7 µM), inactives show at the highest dose activity change, negative = inhibition, most hits filed as inhibitors | hit rate 5.9% among 310,000; also: potency is read from the fitted curve at half-maximal effect; % is scaled to controls: 0 for no effect and ±100 for the full control effect
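Luciferase-expressing parasites in RBCs, 2% Hct / 0.1% parasitemia final; RPMI 1640 + 0.5% Albumax; 37 C, 5% CO2, one generation; luminescence read-out, lower signal = inhibition.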
Active calls of the source: *; i = inactive; ? = inconclusive; · = no result shown; ! = a repeat was not active; [ ] = remark or other dose. Unless noted, calls follow the shape of the dose curve; as a rule, active = well fitted curve in the direction sought with a large enough effect; inconclusive = small, poorly fitted or top-dose-only effect, or another doubt; inactive = no such curve, though single readings can be large; an effect the other way counts as inactive or inconclusive.

SMILES	Sm TGR inh	HCV inh	HCMV antiviral	Pf growth 96h	SARS PLpro yeast	Pf growth 48h
CCC(C)(C)NC(=O)C(c1ccccc1Cl)N(C(=O)CCC(=O)Nc1cc(C)on1)c1ccc(NC(C)=O)cc1 (configuration not stated)	-1%	-2%	-24	-1%	2%	-52%
CC(C)(C)c1ccc(C(=O)NCCc2ccccc2)cc1	3%	-14%	30	i	-1%	154%
COc1ccc(OC)c(C2CC(c3c(-c4ccccc4)c4cc(Cl)ccc4[nH]c3=O)=NN2S(C)(=O)=O)c1 (configuration not stated)	3%	-14%	-5	2.1µM*	4%	9.3µM*
O=C(NC1CCCc2c1cnn2-c1ccccc1F)c1ccccn1 (configuration not stated)	8%	?	-98*	-19%	0%	-7%
O=C(O)/C=C/C(=O)NNC(=O)c1ccccc1Br	3.5µM*	3%	-2	52%	1%	49%
COCCNC(=O)c1c(N)n(CCCn2ccnc2)c2nc3ccccc3nc12	-6%	-30%	10	?	-1%	7.4µM*
COc1cc(NC(=O)CN2C(=O)C(c3ccc(Cl)cc3)=NC23CCCCC3)cc(OC)c1	3%	·	-93*	·	·	·
CC1CCCC(NC(=O)CSc2ccc(F)cc2)C1C (configuration not stated)	2%	11%	12	7%	5%	12%
CCOC(=O)N1CCN(C(=O)CSc2nc3c(c(=O)n2-c2ccccc2OC)SCC3)CC1	6%	18%	-34	1.3µM*	-5%	?
Cc1nc(CSc2ccc(Cl)cc2)cc(N2CCOCC2)n1	-23%	2%	6	7.4µM*	-5%	4%
C=CCn1c(=O)c2c(nc(-n3nc(C)cc3C)n2C)n(C)c1=O	-18%	8%	56	-1%	9%	10µM*
Cc1ccc(CSCC(=O)NCCc2ccccc2)cc1	-6%	-21%	-100*	-16%	-4%	22%
CCOC(=O)CSc1nc2ccccc2c(=O)n1C1CCCC1	7%	-5%	1	57%	-9%	?
COc1ccc(-c2csc(Nc3cccc(C)n3)n2)cc1	-23%	?	253	?	-4%	146%
Cc1ccc2nc(SCc3nc4cc(Cl)ccc4c(=O)[nH]3)[nH]c2c1	5%	?	-19	4%	-2%	?
CCOC(=O)CSc1nc2c(sc(=S)n2-c2ccccc2OC)c(=O)n1Cc1ccco1	-5%	2.8µM*	1	9%	17%	?
C=C(C)CSc1nc2c(c(=O)[nH]c(=O)n2C)n1Cc1ccccc1	-7%	?	-18	?	2%	?
Cc1ccnc2nc(C(=O)OC(C)C(=O)NCc3ccccc3)nn12 (configuration not stated)	-27%	4%	27	9%	4%	-17%
Cc1ccc(N(CCC#N)C(=O)COC(=O)C2=COCCO2)cc1	-7%	-6%	-13	8%	1%	?
CC1(C)Oc2ccc(C(=O)NNC(=O)Nc3ccccc3)cc2NC1=O	10%	14%	-5	30%	0%	8%
CCC1CCCCN1CCN1C(=O)C2C(C(=O)Nc3cccc(OC)c3)C3C=CC2(O3)C1C(=O)NC1CCCCC1 (configuration not stated)	-33%	-17%	?	-17%	4%	8.3µM*
O=C(/C=C/c1ccc(O)c(O)c1)O[C@@H]1C[C@](O)(C(=O)O)C[C@@H](O)[C@H]1O	-2%	?	-60*!	5%	-4%	3%
O=C(Nc1cc2c3c(c1)C1CCCC1CN3CC1CCCC21)c1ccccc1 (configuration not stated)	-10%	16µM*	-69*	45%	-12%	13µM*
CCC(C)NC(=O)CSc1nnc(-c2ccc(C)cc2)c(-c2ccc(C)cc2)n1 (configuration not stated)	1%	·	-3	·	·	·
CCC1CCc2sc(C(=O)OCC(=O)N(CCOC)c3c(N)n(Cc4ccccc4)c(=O)[nH]c3=O)cc2C1 (configuration not stated)	-10%	?	-21	10µM*	1%	?
SMILES	Sm TGR inh	HCV inh	HCMV antiviral	Pf growth 96h	SARS PLpro yeast	Pf growth 48h
CC1CCN(c2oc(-c3ccc(COc4ccccc4)o3)nc2C#N)CC1	11%	·	-26	·	·	·
COc1cc(SC)ccc1C(=O)NCCOc1c(C)cc(C)cc1C	-26%	·	15	4.7µM*	-7%	13µM*
C=CCn1c(O)c(N=NC(=S)Nc2ccccc2C)c2cc(S(=O)(=O)N3CCOCC3)ccc21	0%	?	-74*	13µM*	-4%	2.9µM*
COc1cccc(CCc2nnc(CCC(=O)NCCC3CCCCO3)o2)c1 (configuration not stated)	1%	6%	9	-15%	2%	6%
CC(NC(=O)c1ccc(C23CC4CC(CC(C4)C2)C3)cc1)C(=O)O (configuration not stated)	0%	17%	18	?	-6%	-18%
CC(C)CC(=O)Nc1nc2c(s1)CC(C(C)(C)C)CC2 (configuration not stated)	2%	·	30	·	·	·
Oc1ccc(Cl)cc1Nc1nc(NCC2CCCO2)c2ccccc2n1 (configuration not stated)	·	·	-13	·	·	·
O=C(COc1ccccc1)NC(=S)Nc1cccc(NC(=O)c2ccccc2Cl)c1	-5%	13%	-64*	236%	-20%	11%
O=C(CN1CCN(S(=O)(=O)c2ccc(Br)cc2)CC1)Nc1ccc(F)cc1	-31%	9%	61	19%	-7%	4.1µM*
CCOc1ccc(CCNC(=O)C(CCC(N)=O)NC(=O)OCc2ccccc2)cc1OCC (configuration not stated)	-1%	-12%	13	-27%	0%	?
COc1ccc([C@@H]2CC=C(C(=O)O)[C@H](c3ccc(Cl)cc3)N2S(=O)(=O)c2ccc(C)cc2)cc1OC	-23%	6%	-22	13µM*	0%	?
Oc1ccc(NCc2ccccc2OCc2ccccc2)cc1	14µM*	-5%	?	?	-52%	?
C[N+]1(CC(=O)Nc2ccccc2Cl)CCN(C(=O)c2cccs2)CC1	7%	18%	12	1%[5.75 µM]	-1%	12%
O=c1cc(-c2ccsc2)oc2cc(-c3ccc4c(c3)OCO4)ccc12	·	4%	20	·	1%	·
COc1ccc(C2CC(=O)c3c([nH]c(C(=O)OCc4ccccc4)c3C)C2)cc1OC (configuration not stated)	-1%	·	-8	·	·	·
O=C(CSc1nc2c(c(=O)[nH]1)CN(Cc1ccc3c(c1)OCO3)CC2)Nc1ccc(F)c(F)c1	3%	·	4	·	·	·
CCOc1cc(-c2noc(-c3cccnc3)n2)ccc1OC	-3%	?	71	·	-3%	10%
C=CCn1cc(/C=N/Nc2nc3ccccc3[nH]2)c2ccccc21	-5%	?	58	83%	3%	?
C=C(C)COc1ccc(-c2n[nH]c(C)c2Oc2ccccc2OC)c(O)c1	1%	32µM*	-20	4.7µM*	-28%	5.2µM*
COc1ccc(NN=Nc2ccc([N+](=O)[O-])cc2)cc1	-32%	-19%	74	113%	6%	191%
CCCCOc1ccc(C(=O)N(Cc2ccc(N(C)C)cc2)Cc2ccco2)cc1	4%	·	5	·	·	·
